Calls of active or inactive are those of the source. The calls were made as follows: active = hit-call score of the fitted dose curve at least 0.9, where 1 is the maximum; inactive = score below 0.9.

The assay in a line: ATG_CRE_CIS: Attagene CIS-FACTORIAL HepG2 Assay for human cAMP Responsive Element (CRE) binding protein 3 (AID 2282926). To be noted: HepG2 CRE cis-reporter, Attagene multiplexed mRNA; actives raise or lower the signal. An outline of the steps:
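Endogenous CRE-binding activity in HepG2 is reported through a cis-regulated transfected reporter. Following a day of exposure, mRNA levels are determined by reverse transcription PCR and fluorescent fragment analysis; fits run in both directions versus DMSO.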
Regarding `CCOc1ccc(N)cc1`, the result was inactive.
For `CC(C)(C)c1cc([N+](=O)[O-])cc(C(C)(C)C)c1O`, the molecule was called inactive.
Still for that read-out and setting: under `CC(C)(C#N)N=NC(C)(C)C#N` stands “inactive”; under `CC(C)C(C)(N)C#N` (centres undefined), “inactive”.
On to `CN(C)[C@@H]1C(=O)C(C(N)=O)=C(O)[C@@]2(O)C(=O)C3=C(O)c4c(O)ccc(Cl)c4[C@@](C)(O)[C@H]3C[C@@H]12`, for which the molecule was classed as inactive.
As to `N#Cc1ccccc1N`, the result was inactive.
With `C1CN2CCN1CC2`, the molecule was called inactive.
Take `CCOC(=O)C(SP(=S)(OC)OC)c1ccccc1` (centres undefined): the molecule was called inactive.
On the same count and under the same terms, the result for `NC(=O)CCl` reads “inactive”; that for `O=c1[nH]c(=O)n(Cl)c(=O)n1Cl`, “inactive”.
As to `Clc1ccc(C(Cl)(Cl)Cl)cn1`, the molecule was called inactive.
In the case of `Clc1cnc(Oc2ccc(Oc3ncc(Cl)cc3Cl)cc2)c(Cl)c1`, the result was inactive.
In the case of `O=[N+]([O-])c1ccc(Cl)c([N+](=O)[O-])c1`, the result was inactive.
`Brc1c(Br)c(Br)c(Oc2c(Br)c(Br)c(Br)c(Br)c2Br)c(Br)c1Br`: the outcome was inactive.
`C=C(C)[C@@H]1CC=C(C=O)CC1`: the result was inactive.
With `OCCCCO`, the molecule was called inactive.
Same read-out and setting: the result for `CCC(C)(C#N)N=NC(C)(C#N)CC` (centres undefined) reads “inactive”; that for `CN(CCCC(O)c1cccnc1)N=O` (centres undefined), “inactive”.
For the molecule `CC1CC(=O)O1` (centres undefined), the result was inactive.
With `OCC(c1ccc(Cl)cc1)c1ccc(Cl)cc1`, the molecule was called inactive.
The same measure, in the same setting: the result for `C=CCOC(N)=O` reads “inactive”.
On the same count and under the same terms, under `O=C(Nc1ccc(Br)cc1)c1cc(Br)cc(Br)c1O` stands “inactive”; under `CNC(=O)O/N=C/C(C)(C)S(C)(=O)=O`, “inactive”; under `O=C=Nc1ccc(Cl)cc1`, “inactive”.
Take `O=S(=O)(c1ccc(Cl)cc1)c1cc(Cl)c(Cl)cc1Cl`: the AC50 is 37.8 µM (active).
Turning to `O=C1C[C@@H]2OCC=C3CN4CC[C@]56c7ccccc7N1[C@H]5[C@H]2[C@H]3C[C@H]46`, the molecule was called inactive.
`Cc1cccc(OP(=O)(Oc2cccc(C)c2)Oc2cccc(C)c2)c1`: the outcome was inactive.
For the molecule `COC(=O)Nc1cccc(OC(=O)Nc2cccc(C)c2)c1`, the result was inactive.
Consider `CC(C)(C)c1ccc(CCOc2ncnc3ccccc23)cc1`, for which the call was inactive.
As for `Nc1cccnc1`, the outcome was inactive.
As for `Cc1cc(Cl)ccc1OC(C)C(=O)O` (centres undefined), the molecule was called inactive.
The same measure, in the same setting: the result for `CC(=O)C(F)(F)C(F)(F)F` reads “inactive”; that for `CN(C)CCN(C)C`, “inactive”; that for `CC(F)(F)CC(F)(F)F`, “inactive”.
As for `C=CC(=O)NC(C)(C)CC(C)=O`, the molecule was called inactive.
In the case of `C[As+](C)(C)CC(=O)[O-]`, the call was inactive.
As to `Cc1cc(SCc2sc(-c3ccc(C(F)(F)F)c(F)c3)nc2C)ccc1OCC(=O)O`, the call was inactive.
For the molecule `CCCCCCCCCCCCN(C)C`, the outcome was inactive.
`Nc1nc(=S)[nH][nH]1`: the call was inactive.

The term AC50 denotes the midpoint of the concentration-response curve, whichever way the signal moves.

For the origin of these results see PubChem BioAssay (EPA / NIEHS).
